Laboratory results taken from PubChem BioAssay AID1508600 (Functional Genomics Laboratory (NCATS/FGL), 2020).
Among all 53,000 sequences or so, about 3,700 (7%) were called active. This is one part of a sample in which actives are shown more often than they occur.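 How the source made its calls: active means gene knockdowns whose robust z-score for IL-1 alpha signal is at least 2 or at most -2, so actives lie on both sides; inactive means the rest.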

Test: Components of the Cytosolic LPS Sensing Pathway: Gene Identification via Genome-wide siRNA Screen;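 further: robust z of the log signal after scaling to non-targeting control siRNA wells of the plate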
Conditions: RAW264.7 macrophages, IL-1a HTRF, actives lie on both sides, screened at 100 nM (by protocol), cells primed 5 h with Pam3CSK4 first
Procedure, shortened: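 Mouse macrophage line RAW264.7 is transfected with siRNA (100 nM final), grown 48h, primed with TLR ligand Pam3CSK4 5 h and given intracellular LipidA 24 h. IL-1a in supernatant is read by HTRF and viability by luminescence.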

| Sequence | z-score |
| --- | --- |
| GCAGAUGUACUCUAAGGGUTT against Adam23 | 1.17 (inactive) |
| GCAUUCGAAGCUCUUCUAATT against 4930474M22Rik | -1.89 (inactive) |
| GGCGGAUUGAAUAAGAAGGTT against Pfn2 | -0.517 (inactive) |
| GGAUUCUGAACCUUACAGATT against Hoxd9 | 1.61 (inactive) |
| GGUAGUGCCAUAAUUUCUGTT against Nipal2 | -0.782 (inactive) |
| GGAGUGUGAUCAAGUUCAUTT against Eya4 | 2.16 (active) |
| GGUAUGAUCAAUGACUUACTT against Serpine1 | -0.165 (inactive) |
| GCUAAAGAUGAGCGUACAUTT against Myh10 | 1.44 (inactive) |
| GCUGUGACAGAAGCUUUCGTT against Vars2 | -0.201 (inactive) |
| GGAGAUGAGGUGAAGUGGATT against Acsm4 | -0.213 (inactive) |
| GGCAGACAAUCAAUGAAAUTT against Padi4 | -0.451 (inactive) |
| GGUUUUUCUGUCAAGUGCUTT against Lgr5 | -0.303 (inactive) |
| GGCUGGUGUAAAAGACACGTT against Nat14 | 0.142 (inactive) |
| GGACGGUCUUGCCUUCUUCTT against Fam222a | 0.901 (inactive) |
| GGAACACUUUAAGACCAAATT against Fmnl1 | 0.482 (inactive) |
| GCAUUCAGGACCUGUGGCUTT against Olfr890 | -2.33 (active) |
| GGAGCAUCCUGGCAAACAGTT against Slc51b | -1.32 (inactive) |
| GGCCAAUCUCACCUGGACATT against Man2b1 | -0.421 (inactive) |
| GGAUCUAAAGCUUGAACCUTT against Pheta1 | 1.24 (inactive) |
| GGAAGAGCAGGCAUCCAUATT against Ranbp10 | -0.294 (inactive) |
| GGAUUUUGAUCUAAUGAGATT against Zfp354c | 0.366 (inactive) |
| GGUGUCAACAUUGCAUACUTT against Gatad2b | 1.62 (inactive) |

| Sequence | z-score |
| --- | --- |
| GGAAGAAGGAACAUGAUCUTT against Mrpl52 | -0.928 (inactive) |
| CCCUUUAUUAUUCCACUGUTT against Olfr530 | -1.12 (inactive) |
| GGAAAGAGGGUUUAUUUUGTT against 4930556L07Rik | 0.919 (inactive) |
| UGAGUUGUUUCCAGCUAAATT against Uts2b | -0.506 (inactive) |
| GCCUAAGAACGAUGACACUTT against Surf2 | 0.179 (inactive) |
| GGGAAGCCUUACUUAUUGGTT against Vmn1r53 | 1.25 (inactive) |
| GGCAAGAAGGACAAUGAGUTT against Mb21d2 | -2.82 (active) |
| GGCGGUUCAAAUGUCCUCATT against Fut2 | -2.02 (active) |
| GGAUGAACCACCAUAUGUGTT against Olfr1188 | 4.69 (active) |
| GGAGAUCUUGAGAUUGUAUTT against Ticrr | 0.424 (inactive) |
| GGAAAAUGCCUCAAGACUUTT against Wdr5b | -0.0565 (inactive) |
| CGACAUUGAUAUCGUGCGCTT against Gadd45g | -0.827 (inactive) |
| GGACUGAAAUGUCUUAGACTT against Selenow | -1.21 (inactive) |
| CCGAGAUUGCCUGUUUGGUTT against Rnf144b | 2.08 (active) |
| CCAACAAAAGCCUAUUCGGTT against Hsh2d | -0.169 (inactive) |
| CCUCGUGUUACUUUUACCCTT against Olfr13 | -1.51 (inactive) |
| GGCUGAAGAUCACCAAGAATT against Neurl1a | -0.869 (inactive) |
| GGCAAGUCUUUAAAAGUCCTT against Xrcc2 | -1.48 (inactive) |
| GGUUCCAUGAGAAAAGGUUTT against F2r | -1.45 (inactive) |
| GGCUCAAUUUGGAAAGGACTT against Anxa8 | -0.586 (inactive) |
| GCACAAGUCUAAACAGCUGTT against Fermt1 | 0.494 (inactive) |
| GGUUAUCAGAGGUUUAGUUTT against Oser1 | 0.23 (inactive) |

| Sequence | z-score |
| --- | --- |
| GGAAAAUGAGAUCAUGCCCTT against Sdf4 | -0.488 (inactive) |
| CGCAUUUCGAAUAAAGACATT against Mettl22 | -0.546 (inactive) |
| GGACAAGGCUGCUACUUCATT against Pou6f2 | 1.74 (inactive) |
| GGUCCAGACAUUUGGAUACTT against Cav2 | 0.428 (inactive) |
| GUUGACUGUACCCGAUACATT against Mxd3 | -0.0552 (inactive) |
| GGAAGGUGGAGAAAAUCCGTT against Hhipl2 | 0.585 (inactive) |
| GGACCAACUACACACUACGTT against Grik5 | 0.334 (inactive) |
| GGAUGGUCACGGAAGUUCUTT against Lmf2 | 2.36 (active) |
| GGUUUACUGGCCAAGAUGGTT against 4930579K19Rik | -0.327 (inactive) |
| GGGUUGCUACUCACAAUGUTT against Syngr2 | 0.244 (inactive) |
| CGAACCUGUUGACGGAUUCTT against Wnt1 | 0.563 (inactive) |
| GGCAACUGGAGAUGUGUGUTT against Lpgat1 | -0.361 (inactive) |
| GGCACAAGAAAUUUGAUGATT against Gpc6 | -1.91 (inactive) |
| CCGUAAGCUGUCUCUUUGUTT against Pla2g4c | -1.97 (inactive) |
| GGAGGCCAUCACACUUAGATT against 4933421I07Rik | -2.27 (active) |
| GGAUGAUAUCGGAGCCUGCTT against Clec4g | 0.392 (inactive) |
| CCAUGGGCCUACCAAACAGTT against Celf2 | -1.86 (inactive) |
| GGAAGACAGGGACAAUACCTT against Car15 | -2.36 (active) |
| GGAGGACAUGGACACAGUCTT against Slc39a7 | -0.805 (inactive) |
| GCAUAAGCUACUGCUGACATT against Pcdha6 | -0.782 (inactive) |
| GCUGCAUUACAAGCCCAACTT against Zfp414 | -0.218 (inactive) |
| GGACAAUCCGAACAUCAAATT against Sval1 | -0.403 (inactive) |

| Sequence | z-score |
| --- | --- |
| CGAAACUUACCAGGAGUCGTT against Ttyh2 | -2.31 (active) |
| GGUAGAUCCUAUCCUGUCUTT against Foxo4 | -2.57 (active) |
| GCCCACGUACAGAAAACAGTT against Aox2 | -1.72 (inactive) |
| GGCUCUUCUUAUGCACCCUTT against Pdyn | -0.543 (inactive) |
| GGCACUUUGUGGCAAAUCUTT against Pcdhb1 | 0.742 (inactive) |
| GGUUCAGUUUGCCAAAGACTT against Elfn1 | 1.45 (inactive) |
| GGUGGAAUAUAGCUUCAUCTT against Ifngr2 | 1.06 (inactive) |
| GGACUGUGAUCAGGUUUGUTT against Elk3 | 0.695 (inactive) |
| GCUGCUUUGCUAUCUCCUGTT against Apof | -2.25 (active) |
| UAGGAGAUAUCUGCUACCGTT against Fbxw16 | -2.53 (active) |
| CCGAAUAGUAGAUAUUAGATT against Zbtb1 | -0.628 (inactive) |
| GCGGGAGAGCUAUGAAACATT against Mrps21 | -0.0502 (inactive) |
| GGAAGAACUUGACCCAGAGTT against Pex16 | 1.31 (inactive) |
| GCCUUUGAUAGUGGUGAAUTT against F11r | -3 (active) |
| GGGACAAUAAAACCAACACTT against Ulk4 | -1.04 (inactive) |
| GGAUGUCUGACACAAGUGUTT against Olfr390 | 3.42 (active) |
| CCGAUUUCCACAUCUGUCATT against Fam104a | -2.45 (active) |
| GGCUAUGCUGCCUACUACUTT against Bmp7 | -2.63 (active) |
| GGAUCUGAAAAAAUUAAGCTT against Stat2 | 0.65 (inactive) |
| GGAGAUCCCGUCACUAUCUTT against Lrrc61 | -0.439 (inactive) |
| GGACCGAUUCCACUUCAAUTT against Crygd | 1.46 (inactive) |
| GGUUUUAUCAGAAUGUCAGTT against Atpaf2 | 0.464 (inactive) |

| Sequence | z-score |
| --- | --- |
| GCACUCUGUUCAGCUAAAATT against Tafa3 | 2.16 (active) |
| GGAAGGAGAAGAAAACAUATT against Gtf3c6 | -2.13 (active) |
| CCUCAUCAUAUUCUCCUGATT against Olfr869 | -0.848 (inactive) |
| GGCUCCUAACUCACUGGGATT against Ormdl1 | 0.0548 (inactive) |
| GGAACAGCUAAAGUUGGGATT against Kcnj9 | 0.5 (inactive) |
| GGUUUCCUUUUUGUUCAUUTT against Dlg3 | 0.566 (inactive) |
| GGAAACCAUUGAAGAUGUUTT against Psmd13 | -1.2 (inactive) |
| GGACCAAGAGGACAUUACCTT against Tbl3 | -0.971 (inactive) |
| GGAAGAAGAAGACCAGGGATT against Parvb | -0.0188 (inactive) |
| GGAGAACUCCAGGUUGGCATT against Eaf1 | -2.03 (active) |
| GGUGGUGGAGAAGAUAGGATT against Pax8 | -1.05 (inactive) |
| CGUGUAACACACGAUUAGATT against Myot | 0.587 (inactive) |
| GCUUUUUUAUGCAUUCCAATT against Rock1 | 0.575 (inactive) |
| GGAGGACCCUAUGUCUAAUTT against Adora1 | 4.6 (active) |
| GCAAGAUUCAGAGUGCAGCTT against Txlng | -1.09 (inactive) |
| GAACGGGUUACCAUGUGGUTT against Xkr9 | 0.546 (inactive) |
| GGAAAGAAGAUCGAUUACATT against Atp11c | 2.22 (active) |
| GCCUCUCUCUAUCUAUGCATT against Tob2 | -2.2 (active) |
| GGACAAGUUGUUGGACUACTT against Hltf | -1.02 (inactive) |
| GGAAGAGGGCAAAAAUGGCTT against Sgms2 | -0.441 (inactive) |
